# Results as given in publication PMC7862700, “An all-to-all approach to the identification of sequence-specific readers for epigenetic DNA modifications on cytosine”.
# Legend:
# Assay in all cases: DAPPL (digital affinity profiling via proximity ligation, sequencing); 10 mM Tris-HCl pH 7.5, 50 mM NaCl, 1 mM DTT, 4% glycerol, room temperature, 30 min; GST-TFs on glutathione beads, 16-mer random dsDNA library, 0.1% formaldehyde crosslink after washing; high values mean tight binding
# Conditions in all cases: protein: recombinant; tags: N-terminal GST; dsDNA, one strand shown
# EHF = target: T1, EHF (Homo sapiens, UniProt Q9NZC4 1-300)
# T1 sequence: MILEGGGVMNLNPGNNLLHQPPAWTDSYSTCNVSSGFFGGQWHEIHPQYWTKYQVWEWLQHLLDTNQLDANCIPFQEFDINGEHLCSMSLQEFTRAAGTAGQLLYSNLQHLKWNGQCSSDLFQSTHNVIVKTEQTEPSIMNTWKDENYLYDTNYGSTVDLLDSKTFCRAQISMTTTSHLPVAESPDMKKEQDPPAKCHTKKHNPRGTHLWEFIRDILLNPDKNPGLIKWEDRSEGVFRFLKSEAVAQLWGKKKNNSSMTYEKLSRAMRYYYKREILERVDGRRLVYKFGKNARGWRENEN
# Method in brief: (§1)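 Human transcription factors fused to GST were expressed in yeast, captured on glutathione beads, given DNA barcodes and pooled with a GST-only negative control. Pools were incubated with 200 nmole of a 16-mer random double-stranded DNA library in Tris/NaCl/DTT/glycerol buffer at room temperature for 30 min. They were then washed, crosslinked with 0.1% formaldehyde, proximity-ligated (BsaI/T4 ligase, 1 h, 37 °C), PCR-amplified and sequenced on an Illumina NextSeq500. Binding signal is each 6-mer's read frequency for a factor divided by its frequency for the GST control.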
# ELK3 = target: T2, ELK3 (Homo sapiens, UniProt P41970 1-407)
# T2 sequence: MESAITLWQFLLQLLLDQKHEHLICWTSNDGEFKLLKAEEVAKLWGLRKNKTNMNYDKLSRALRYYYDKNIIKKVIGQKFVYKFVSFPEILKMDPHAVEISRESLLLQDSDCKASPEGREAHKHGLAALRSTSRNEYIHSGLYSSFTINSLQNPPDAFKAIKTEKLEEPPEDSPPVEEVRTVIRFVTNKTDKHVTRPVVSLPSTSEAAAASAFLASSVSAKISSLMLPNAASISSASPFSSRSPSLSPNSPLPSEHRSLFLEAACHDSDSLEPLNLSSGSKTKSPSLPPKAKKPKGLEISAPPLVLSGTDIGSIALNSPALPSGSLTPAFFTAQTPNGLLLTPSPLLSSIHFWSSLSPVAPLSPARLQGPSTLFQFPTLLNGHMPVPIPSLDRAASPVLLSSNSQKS
# Method in brief: as §1
# ELF3 = target: T3, ELF3 (Homo sapiens, UniProt P78545 1-371)
# T3 sequence: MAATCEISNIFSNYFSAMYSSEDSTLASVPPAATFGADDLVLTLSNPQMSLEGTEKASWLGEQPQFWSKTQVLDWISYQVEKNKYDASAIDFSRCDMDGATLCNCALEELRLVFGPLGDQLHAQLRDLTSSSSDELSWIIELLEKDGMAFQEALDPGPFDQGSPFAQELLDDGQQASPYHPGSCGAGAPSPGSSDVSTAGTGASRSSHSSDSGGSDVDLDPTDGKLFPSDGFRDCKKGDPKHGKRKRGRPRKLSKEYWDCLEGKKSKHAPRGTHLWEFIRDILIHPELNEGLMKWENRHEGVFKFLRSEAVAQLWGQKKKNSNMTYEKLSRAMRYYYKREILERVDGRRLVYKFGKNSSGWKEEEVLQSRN
# Method in brief: as §1
# ELF5 = target: T4, ELF5 (Homo sapiens, UniProt Q9UKW6-2 1-255)
# T4 sequence: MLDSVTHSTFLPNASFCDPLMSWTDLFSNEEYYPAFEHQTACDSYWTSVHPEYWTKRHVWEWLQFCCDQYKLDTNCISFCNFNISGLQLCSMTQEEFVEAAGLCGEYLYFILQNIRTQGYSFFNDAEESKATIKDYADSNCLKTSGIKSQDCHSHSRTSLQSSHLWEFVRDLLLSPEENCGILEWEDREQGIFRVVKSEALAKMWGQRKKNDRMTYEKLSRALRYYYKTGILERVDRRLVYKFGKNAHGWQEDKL
# Method in brief: as §1
# GABPA = target: T5, GABPA (Homo sapiens, UniProt Q06546 1-454)
# T5 sequence: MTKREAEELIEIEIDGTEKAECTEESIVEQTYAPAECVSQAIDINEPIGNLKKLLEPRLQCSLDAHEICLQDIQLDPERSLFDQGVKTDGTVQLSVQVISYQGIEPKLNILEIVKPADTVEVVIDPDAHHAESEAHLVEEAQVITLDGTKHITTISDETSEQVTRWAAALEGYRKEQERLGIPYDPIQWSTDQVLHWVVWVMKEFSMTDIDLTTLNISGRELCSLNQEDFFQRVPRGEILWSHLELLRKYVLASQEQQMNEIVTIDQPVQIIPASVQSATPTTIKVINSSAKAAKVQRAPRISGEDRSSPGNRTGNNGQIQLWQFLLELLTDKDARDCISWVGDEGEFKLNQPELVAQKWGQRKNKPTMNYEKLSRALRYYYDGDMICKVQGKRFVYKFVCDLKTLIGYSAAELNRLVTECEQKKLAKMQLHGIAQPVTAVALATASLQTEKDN
# Method in brief: as §1
# SPIB = SPIB (Homo sapiens, UniProt Q01892 1-262)
# Method in brief: as §1
# CRX = CRX (Homo sapiens, UniProt O43186 1-299)
# Method in brief: as §1
# ETV3 = target: T6, ETV3 (Homo sapiens, UniProt P41162-2 1-143)
# T6 sequence: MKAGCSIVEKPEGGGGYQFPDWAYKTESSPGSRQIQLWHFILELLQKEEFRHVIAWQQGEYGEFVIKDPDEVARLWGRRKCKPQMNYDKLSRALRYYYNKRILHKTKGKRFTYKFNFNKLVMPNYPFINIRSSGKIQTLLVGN
# Method in brief: as §1
# ERG = target: T7, ERG (Homo sapiens, UniProt P11308 1-479)
# T7 sequence: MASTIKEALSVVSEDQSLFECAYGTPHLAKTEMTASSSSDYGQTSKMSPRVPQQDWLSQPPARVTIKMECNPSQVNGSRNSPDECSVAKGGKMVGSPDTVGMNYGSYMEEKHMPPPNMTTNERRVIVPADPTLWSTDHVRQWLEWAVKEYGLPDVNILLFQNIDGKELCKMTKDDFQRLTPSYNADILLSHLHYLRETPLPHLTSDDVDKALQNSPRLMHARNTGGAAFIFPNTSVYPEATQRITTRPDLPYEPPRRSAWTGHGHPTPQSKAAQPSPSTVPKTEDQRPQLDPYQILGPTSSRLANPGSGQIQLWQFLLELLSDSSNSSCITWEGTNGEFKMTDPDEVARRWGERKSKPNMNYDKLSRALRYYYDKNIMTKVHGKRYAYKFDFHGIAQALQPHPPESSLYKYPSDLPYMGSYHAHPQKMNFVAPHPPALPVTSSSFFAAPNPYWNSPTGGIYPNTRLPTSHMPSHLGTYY
# Method in brief: as §1
# ETV7 = target: T8, ETV7 (Homo sapiens, UniProt Q9Y603 1-341)
# T8 sequence: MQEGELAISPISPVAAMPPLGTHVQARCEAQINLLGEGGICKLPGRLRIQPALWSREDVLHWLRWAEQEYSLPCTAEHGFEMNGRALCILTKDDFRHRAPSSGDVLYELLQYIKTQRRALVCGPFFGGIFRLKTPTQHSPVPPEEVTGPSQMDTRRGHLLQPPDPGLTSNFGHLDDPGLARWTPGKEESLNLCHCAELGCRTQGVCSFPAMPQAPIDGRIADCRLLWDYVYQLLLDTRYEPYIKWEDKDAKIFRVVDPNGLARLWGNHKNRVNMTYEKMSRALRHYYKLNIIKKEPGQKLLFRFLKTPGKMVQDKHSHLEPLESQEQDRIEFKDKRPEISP
# Method in brief: as §1
# FEV = target: T9, FEV (Homo sapiens, UniProt Q99581 1-238)
# T9 sequence: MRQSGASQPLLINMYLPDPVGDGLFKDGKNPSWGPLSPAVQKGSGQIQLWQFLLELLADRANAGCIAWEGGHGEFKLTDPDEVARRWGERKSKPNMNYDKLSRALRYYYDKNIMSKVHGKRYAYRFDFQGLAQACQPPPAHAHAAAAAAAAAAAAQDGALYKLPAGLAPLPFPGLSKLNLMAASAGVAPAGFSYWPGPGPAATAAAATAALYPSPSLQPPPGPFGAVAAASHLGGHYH
# Method in brief: as §1
# ETV1 = ETV1 (Homo sapiens, UniProt P50549 1-477)
# Method in brief: as §1
# SPDEF = target: T10, SPDEF (Homo sapiens, UniProt O95238 1-335)
# T10 sequence: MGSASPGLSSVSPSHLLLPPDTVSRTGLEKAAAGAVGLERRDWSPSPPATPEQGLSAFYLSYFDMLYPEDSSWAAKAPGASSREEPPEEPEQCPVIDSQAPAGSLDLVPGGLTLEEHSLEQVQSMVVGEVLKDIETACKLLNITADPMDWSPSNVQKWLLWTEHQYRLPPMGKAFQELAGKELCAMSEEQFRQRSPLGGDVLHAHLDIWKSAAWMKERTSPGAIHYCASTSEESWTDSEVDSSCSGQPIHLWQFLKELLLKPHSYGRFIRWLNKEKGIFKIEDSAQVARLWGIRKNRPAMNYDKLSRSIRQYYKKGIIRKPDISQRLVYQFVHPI
# Method in brief: as §1
# Sequence of SPIB (Q01892 whole entry): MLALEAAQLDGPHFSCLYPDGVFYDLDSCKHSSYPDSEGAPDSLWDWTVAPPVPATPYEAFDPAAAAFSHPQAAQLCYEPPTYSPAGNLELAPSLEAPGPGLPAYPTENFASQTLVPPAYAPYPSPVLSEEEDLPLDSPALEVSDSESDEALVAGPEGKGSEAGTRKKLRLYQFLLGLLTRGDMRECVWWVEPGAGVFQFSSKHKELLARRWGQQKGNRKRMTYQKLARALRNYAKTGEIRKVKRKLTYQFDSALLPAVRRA
# Sequence of ETV1 (P50549 whole entry): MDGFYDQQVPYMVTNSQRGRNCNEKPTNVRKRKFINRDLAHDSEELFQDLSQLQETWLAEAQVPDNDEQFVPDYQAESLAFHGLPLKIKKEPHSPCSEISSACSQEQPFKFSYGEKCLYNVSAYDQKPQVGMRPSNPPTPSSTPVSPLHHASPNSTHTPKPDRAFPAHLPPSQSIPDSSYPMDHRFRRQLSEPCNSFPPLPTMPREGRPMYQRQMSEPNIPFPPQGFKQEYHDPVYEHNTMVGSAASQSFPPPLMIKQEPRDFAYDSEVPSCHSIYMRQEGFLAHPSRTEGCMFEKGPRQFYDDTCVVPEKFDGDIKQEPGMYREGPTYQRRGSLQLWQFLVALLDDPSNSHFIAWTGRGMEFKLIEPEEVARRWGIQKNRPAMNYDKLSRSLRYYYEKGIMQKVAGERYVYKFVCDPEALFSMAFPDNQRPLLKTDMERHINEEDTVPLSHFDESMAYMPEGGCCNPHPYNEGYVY
# Sequence of CRX (O43186 whole entry): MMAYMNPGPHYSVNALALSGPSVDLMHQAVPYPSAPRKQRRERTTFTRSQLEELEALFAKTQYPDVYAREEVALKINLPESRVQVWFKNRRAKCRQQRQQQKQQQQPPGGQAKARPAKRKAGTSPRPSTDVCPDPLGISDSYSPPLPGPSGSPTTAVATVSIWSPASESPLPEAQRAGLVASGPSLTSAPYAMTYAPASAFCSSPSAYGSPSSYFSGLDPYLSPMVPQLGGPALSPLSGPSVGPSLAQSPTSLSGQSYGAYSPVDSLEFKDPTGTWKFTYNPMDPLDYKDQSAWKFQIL
sequence,measurement,setting,value
ACAAGG,binding signal,EHF,"1.04 fold enrichment (6-mer frequency, TF over GST control)"
same,binding signal,ELK3,"1.02 fold enrichment (6-mer frequency, TF over GST control)"
same,binding signal,ELF3,"1.09 fold enrichment (6-mer frequency, TF over GST control)"
same,binding signal,ELF5,"1.14 fold enrichment (6-mer frequency, TF over GST control)"
CCAAAG,binding signal,GABPA,"1.01 fold enrichment (6-mer frequency, TF over GST control)"
same,binding signal,SPIB,"1.01 fold enrichment (6-mer frequency, TF over GST control)"
same,binding signal,CRX,"1.05 fold enrichment (6-mer frequency, TF over GST control)"
CAACAG,binding signal,EHF,"1 fold enrichment (6-mer frequency, TF over GST control)"
same,binding signal,ELK3,"1.01 fold enrichment (6-mer frequency, TF over GST control)"
same,binding signal,ELF3,"1.03 fold enrichment (6-mer frequency, TF over GST control)"
same,binding signal,ETV3,"1.02 fold enrichment (6-mer frequency, TF over GST control)"
CCTGTC,binding signal,ERG,"1.01 fold enrichment (6-mer frequency, TF over GST control)"
same,binding signal,ETV7,"1.03 fold enrichment (6-mer frequency, TF over GST control)"
CGGTAC,binding signal,SPIB,"1.06 fold enrichment (6-mer frequency, TF over GST control)"
same,binding signal,FEV,"1.05 fold enrichment (6-mer frequency, TF over GST control)"
same,binding signal,ETV1,"1.01 fold enrichment (6-mer frequency, TF over GST control)"
same,binding signal,SPDEF,"1.07 fold enrichment (6-mer frequency, TF over GST control)"
same,binding signal,ELF5,"1.02 fold enrichment (6-mer frequency, TF over GST control)"
